From PubChem
The list is not random: actives were taken first. Their share in the collection is about 3.8%.
pPAFAH FP inh – pPAFAH enzyme inhibitors, primary screen, biochemical, fluorescence polarization, human; 1.5% of 330,000 active; Platelet-activating factor acetylhydrolase (Homo sapiens), Q13093; recombinant pPAFAH, FP-rhodamine probe fluorescence polarization; inhibition, % at 3.39 µM;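 active = inhibition above the mean inhibition across the screen plus 3 SD, cut at about 25% in these data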;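 also: inhibitors block binding of the rhodamine activity-based probe so polarization drops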
Target sequence (Q13093 whole entry, looked up): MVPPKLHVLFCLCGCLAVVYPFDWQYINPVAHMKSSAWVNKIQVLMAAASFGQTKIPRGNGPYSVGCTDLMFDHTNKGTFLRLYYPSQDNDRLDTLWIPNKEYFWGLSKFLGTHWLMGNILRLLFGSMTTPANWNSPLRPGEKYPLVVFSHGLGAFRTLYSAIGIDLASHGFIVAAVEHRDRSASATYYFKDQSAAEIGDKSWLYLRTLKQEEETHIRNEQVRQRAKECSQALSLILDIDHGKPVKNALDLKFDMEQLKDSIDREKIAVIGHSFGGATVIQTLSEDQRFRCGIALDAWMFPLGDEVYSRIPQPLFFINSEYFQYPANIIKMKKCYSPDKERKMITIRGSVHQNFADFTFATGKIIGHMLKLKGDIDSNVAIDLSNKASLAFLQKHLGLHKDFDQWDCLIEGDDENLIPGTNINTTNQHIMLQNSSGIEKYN
PAFAH1B2 FP inh – PAFAH1B2 enzyme inhibitors, primary screen, biochemical, fluorescence polarization, human | Platelet-activating factor acetylhydrolase IB subunit alpha2 (Homo sapiens), P68402 | recombinant PAFAH1B2, FP-rhodamine activity probe | inhibition, % at 3.39 µM | 1.2% of 340,000 active;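 active = inhibition above the mean of all tested compounds plus 3 SD, cut at about 24% in these data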
M18AAP inhibitor – PfM18AAP inhibitors, malaria aminopeptidase, primary screen, biochemical, QFRET, recombinant enzyme. H-Glu-NHMec fluorogenic cleavage. M18 aspartyl aminopeptidase (Plasmodium falciparum 3D7). inhibition, % at 7.35 µM. 1.2% of 290,000 active;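 active = inhibition above the campaign mean inhibition over all tested compounds plus 3 SD, cut at about 28% in these data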
PAFAH1B3 FP inh – PAFAH1B3 enzyme inhibitors, primary screen, biochemical, fluorescence polarization, human. Platelet-activating factor acetylhydrolase IB subunit alpha1 (Homo sapiens), Q15102. recombinant PAFAH1B3, FP-rhodamine probe. inhibition, % at 3.39 µM. 0.28% of 340,000 active. AID 492972, 2010;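 active = inhibition above the screen-wide average of all tested compounds plus 3 SD, cut at about 25% in these data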
DSG3 Ab inh – inhibitors of pemphigus antibody binding to DSG3, primary screen, biochemical, bead-based, flow cytometry, scFv-GFP. DSG3-coupled beads, scFv-anti-DSG3-GFP binding; active compounds read low. binding (percent of control), % at 10 µM. AID 588358, 2011. Desmoglein-3 (Homo sapiens), P32926. 0.48% of 310,000 active;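 active = binding more than 3 SD below its plate's average and above zero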;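 also: hits lower antibody fragment binding to DSG3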
PAFAH2 FP inh – PAFAH2 enzyme inhibitors, primary screen, biochemical, fluorescence polarization, human; 0.99% of 340,000 active; inhibition, % at 3.39 µM; recombinant PAFAH2, FP-rhodamine activity probe; Platelet-activating factor acetylhydrolase 2, cytoplasmic (Homo sapiens), Q99487;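 active = inhibition above the mean over all tested compounds plus 3 SD, cut at about 30% in these data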;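 also: inhibitors block probe labeling of enzyme so polarization drops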
pPAFAH confirm – pPAFAH (PLA2G7) enzyme inhibitors, confirmation, biochemical, fluorescence polarization, human; 72% of 2,300 active; shares compounds with pPAFAH FP inh; recombinant pPAFAH, FP-Rh probe fluorescence polarization; AID 463230, 2010; inhibition, % at 3.39 µM;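 active = mean inhibition of the triplicate above the hit cutoff set for the earlier primary screen, cut at about 25% in these data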
A number is an active result; i = inactive; nt = no result shown.

SMILES	pPAFAH FP inh	PAFAH1B2 FP inh	M18AAP inhibitor	PAFAH1B3 FP inh	DSG3 Ab inh	PAFAH2 FP inh	pPAFAH confirm
Cn1c(CNC(=O)c2ccc(Cl)cc2)nnc1SCC(=O)NC1CCCC1	i	i	i	i	i	i	nt
CCOC(=O)C1CCCN(C(=O)c2cc(-c3ccco3)nc3ccccc23)C1 (configuration not stated)	49	i	nt	i	i	i	40
O=C(/C=C/c1ccco1)NC(=S)Nc1ccccc1O	i	nt	i	nt	i	nt	nt
Oc1c(Br)cc(Br)c2cccnc12	nt	i	nt	i	i	i	nt
N#CCCN(NC1=NS(=O)(=O)c2ccccc21)C(=O)c1ccccc1Br	50	i	i	i	i	i	i
CCc1ccc(NC(=O)C(C)OC(=O)c2cc(=O)[nH]c3ccc(S(=O)(=O)Nc4ccc(F)cc4)cc23)cc1 (configuration not stated)	73	i	i	i	i	i	56
O=[N+]([O-])c1cc(C(F)(F)F)cc([N+](=O)[O-])c1NN=C1CCCCC1	35	i	i	i	i	i	i
CC(/C=C/C=C/c1ccccc1)=N/NC(=O)c1ccc2c(c1)OCCO2	i	i	i	i	i	i	nt
CCN1C(=O)/C(=C2/C=Cc3cc(C)ccc3N2CC)N(C)C1=S	i	i	i	i	i	i	nt
COc1ccc(OC)c(N2C(=O)[C@@H]3C(c4ccccc4Cl)=NO[C@@H]3C2=O)c1	38	i	i	i	i	i	i
CC(C)(C)c1ccc(Oc2cccc(C3CC(=O)C(C4NCCc5ccccc54)C(=O)C3n3cncn3)c2)cc1 (configuration not stated)	41	i	i	i	nt	i	i
CC(=O)Nc1ccc(C(=O)CS(=O)(=O)c2ccc(C)cc2)cc1	i	i	i	i	i	i	nt
C=CCC[C@@H](Cc1ccc(F)cc1)C(=O)OC[C@H](C)NC(=O)[C@@H](CC=C)CC(=O)N(CCO)Cc1ccccc1	i	i	nt	i	i	i	nt
O=Cc1nc(-c2ccc(Cl)cc2)n2ccccc12	71	i	i	i	i	i	i
CC(=O)N1CCN(c2ccc(Nc3nc(C)nc4c3oc3ccccc34)cc2)CC1	40	i	nt	i	i	i	34
Cc1ccc(CNC(=O)c2ccc3c(=O)[nH]c4c(C(=O)NCC5CCCO5)sc(=S)n4c3c2)cc1 (configuration not stated)	38	30	i	34	nt	31	75
COc1ccc(S(=O)(=O)Nc2c(C)n(C)n(-c3ccccc3)c2=O)c(Cl)c1Cl	62	i	i	i	i	i	i
O=C(CN1CCN(c2ccccc2O)CC1)Nc1ccc2c(c1)OCCCO2	i	i	nt	i	i	i	nt
CCOc1ccc(C(=O)NC2C(=O)N3C(C(=O)O)=C(COC(C)=O)CSC23)cc1OCC (configuration not stated)	nt	i	nt	i	i	i	nt
O=c1[nH]c(C2CCCN(S(=O)(=O)c3cccc(Cl)c3)C2)nc2c1nnn2Cc1ccc2c(c1)OCCO2 (configuration not stated)	i	i	i	i	i	i	nt
COc1cc(Cl)c(C)cc1NC(=O)CSc1sc2c(O)cc(=O)[nH]c2c1C#N	40	i	i	i	i	i	31
CCNc1cc(O)ccc1C	75	i	nt	i	i	i	i
Cc1cc(O)c2c(c1)C(=O)c1cccc(O)c1C2=O	nt	nt	i	nt	nt	nt	nt
CCCCCNC(=O)c1ccc2c(=O)[nH]c3c(C(=O)NCC4CCCO4)sc(=S)n3c2c1 (configuration not stated)	62	49	i	38	nt	45	74
Cc1cc(C2=CC(=O)C[C@H](c3ccc(F)cc3)C2)ccc1F	nt	nt	nt	nt	i	nt	nt
SMILES	pPAFAH FP inh	PAFAH1B2 FP inh	M18AAP inhibitor	PAFAH1B3 FP inh	DSG3 Ab inh	PAFAH2 FP inh	pPAFAH confirm
COc1ccccc1NC(=O)Nc1ccc(C(N)=O)cc1	42.1	i	i	i	i	i	i
COc1ccccc1NC(=O)c1sc2nc(N3CCOCC3)c3c(c2c1N)CCCC3	i	i	i	i	i	i	nt
COc1ccc(OC)c(CN2CCCC(C(=O)c3ccccc3SC)C2)c1 (configuration not stated)	58	i	i	i	i	i	i
O=C(O)c1ccc(NC(=O)c2cn(-c3ccccc3)nc2-c2cccc(Cl)c2)cc1	i	i	i	i	i	i	nt
c1ccc(-c2cc3ccccc3nc2N2CCCC2)cc1	i	i	i	i	i	i	nt
O=C(Oc1nsnc1N1CCCCC1)N1CCOCC1	79	i	i	i	i	i	73
O=C(O)COc1ccc(/C=C2/SC(=S)N(Cc3ccccc3)C2=O)cc1	54	i	i	i	i	i	i
CC(C(=O)O)N1C(=O)/C(=C/C=C/c2ccco2)SC1=S (configuration not stated)	76	i	i	26	69	50	46
Clc1ccc(NN(Cc2ccncc2)c2ccc(Cl)cc2)cc1	nt	nt	nt	nt	i	nt	nt
Nc1c(S(=O)(=O)O)cc(NC(=O)c2ccccc2)c2c1C(=O)c1ccccc1C2=O	84	34	i	49	i	54	90
NS(=O)(=O)c1ccc(CNC(=O)Cc2cccs2)cc1	35.2	i	i	i	i	i	i
CN1C(=O)NC(c2ccccc2[N+](=O)[O-])C2=C1CCCC2=O (configuration not stated)	72	49	i	58	i	67	i
CCCCNC(=O)CS(=O)Cc1nc(-c2ccc(C)cc2)oc1C (configuration not stated)	i	i	i	i	i	i	nt
O=C(OCC(=O)C12CC3CC(CC(C3)C1)C2)c1cnccn1	i	i	i	i	nt	i	nt
C/C(=N/NC(=O)c1cc2ccccc2cc1O)C1C(=O)c2ccccc2C1=O	77	73	i	37	nt	74	68
CC(O)c1nc2ccccc2n1CC(=O)N1CCN(c2ccccc2)CC1 (configuration not stated)	i	i	i	i	i	i	nt
CN(C)/C=C(\C#N)C(=O)N/N=C/c1ccc(F)cc1	i	i	i	i	i	i	nt
CCC(C)C(NC(=O)c1ccccc1)C(=O)N1CCN(C(=O)c2ccccc2)CC1 (configuration not stated)	nt	nt	nt	nt	i	nt	nt
COc1ccc(NC(=O)CSc2nc3nc(C)cc(C)c3c(=O)[nH]2)cc1	69.3	i	i	i	i	i	i
CNC(=O)CSc1nc2cccnc2n1-c1ccc(F)cc1	nt	i	i	i	i	i	nt
COc1cccc(CNCc2ccccc2Br)c1OC	i	i	i	i	i	i	nt
CCOC(=O)C1CCN(Cc2ccc(OCc3ccccc3)c(OC)c2)CC1	72	i	i	i	i	i	i
O=C(Nc1cccc(C(=O)O)c1)/C(=C\c1ccccc1)NC(=O)c1ccco1	nt	nt	nt	nt	i	nt	nt
